Laboratory results published in PubChem BioAssay (NCI).
This is part of a sample that, as a whole, favours compounds with a hit. Of some 79,000 tested, about 15% had one in any assay. Active and inactive are the calls of the source. Rule as the data show it: active = growth inhibition above about 70%; inactive = the rest.

Experiments:
[1] = NCI Yeast Anticancer Drug Screen. Data for the rad50 strain (AID 155);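 also: 0% = growth of vehicle-only cultures of the same strain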; settings: S. cerevisiae rad50 strain growth inhibition; at 50.0 µM; stronger effect = higher value
In short: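 Compounds were tested on a yeast strain with an engineered DNA damage repair alteration; the reported value is growth inhibition normalised to vehicle treatment.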

[2] = NCI Yeast Anticancer Drug Screen. Data for the mec2-1 strain (AID 157); settings: S. cerevisiae mec2-1 strain, at 50.0 µM, stronger effect = higher value
In short: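 Strain: mec2-1 (DNA repair/cell cycle alteration). Compound exposure, then growth measured; inhibition expressed relative to vehicle.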

[3] = NCI Yeast Anticancer Drug Screen. Data for the sgs1 mgt1 strain (AID 161);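 also: 0% = growth of cultures given vehicle only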; settings: S. cerevisiae sgs1 mgt1 strain, at 50.0 µM, stronger effect = higher value
In short: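 Genetically altered yeast, compound exposure, growth inhibition relative to vehicle.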

[4] = NCI Yeast Anticancer Drug Screen. Data for the cln2 rad14 strain (AID 165);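 also: 0% = growth equal to vehicle treated cultures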; settings: S. cerevisiae cln2 rad14 strain, at 50.0 µM, stronger effect = higher value
In short: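 Compounds are applied to the cln2 rad14 yeast strain, and growth is then compared with that of vehicle-treated cultures to give inhibition.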

[5] = NCI Yeast Anticancer Drug Screen. Data for the bub3 strain (AID 167); settings: S. cerevisiae bub3 mutant strain, at 50.0 µM, stronger effect = higher value
In short: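 Growth of a checkpoint-deficient yeast mutant is measured after compound exposure. Values represent inhibition relative to vehicle.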

[6] = NCI Yeast Anticancer Drug Screen. Data for the mlh1 rad18 strain (AID 175); settings: S. cerevisiae mlh1 rad18 strain growth inhibition; at 50.0 µM; stronger effect = higher value
In short: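 Read-out is yeast growth inhibition, calculated against vehicle-only controls. The compound was applied to a strain engineered with DNA damage repair alterations.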

Measured: growth inhibition

CC(C)CCC(=O)C(C)C
inactive: [1] 19.7% | [2] -9.55% | [3] 13.2% | [4] 11.5% | [5] 10.8% | [6] 15.2%

CCCCCCCCCCCCCCCO
inactive: [1] 0.45% | [2] -20.4% | [3] -2.45% | [4] -7.35% | [5] -7.25% | [6] 8.4%

C=C(CBr)CCCCC
inactive: [1] 65.1% | [2] 23.3% | [3] 62.6% | [4] 14.1% | [5] 29.8% | [6] 0.55%

CC(=O)N1c2ccccc2C23CCN4CC5=CCOC(O)C(C5CC42)C13 (configuration not stated)
inactive: [1] -20.1% | [2] -21.4% | [3] -18.6% | [4] -6.55% | [5] -13.9% | [6] -62.4%

COC(=O)NC1CC/C=C\CCC1I (configuration not stated)
inactive: [1] 12.8% | [2] 10% | [3] 8.1% | [4] 12.9% | [5] 22.9% | [6] 4.7%

CCOC1(c2ccccc2)NC(=O)NC1(OCC)c1ccccc1 (configuration not stated)
inactive: [1] 14.2% | [2] 5.75% | [3] 18% | [4] -20.1% | [5] 0.05% | [6] -9.6%

CC(=O)N(C)c1cccc2ccccc12
inactive: [1] 17.9% | [2] -1.35% | [3] 9.85% | [4] -4.65% | [5] 6.75% | [6] 5.2%

COc1cccc2c(=O)oc(-c3ccc(C(C)(C)C)cc3)nc12
inactive: [1] 16.4% | [2] 8.8% | [3] 18.4% | [4] 1.3% | [5] 13.4% | [6] 30.9%

CC(=O)OC1C(O[C@H]2CC[C@]34O[C@]35CC[C@]3(C)C(C6(C)CC[C@@H](C(C)(C)O)O6)[C@@H](O)CC3(C)[C@@H]5CC(OC3OC(CO)C(O)C(O)C3O)C4C2(C)C)OCC(O)C1O (some centres not stated)
inactive: [1] -8.4% | [2] -21.6% | [3] 2.7% | [4] 1.85% | [5] 0.7% | [6] 6.35%

COC1OCC(NC(C)=O)C(OC(C)=O)C1OC(C)=O (configuration not stated)
inactive: [1] 12.4% | [2] -13.1% | [3] -4.1% | [4] 2.35% | [5] -1.3% | [6] -8%

O=C(Nc1nc(C23CC4CC(CC(C4)C2)C3)cs1)c1c(O)c2ccccc2[nH]c1=O
inactive: [1] -29.2% | [2] -23.9% | [3] -8.75% | [4] 8.95% | [5] -6.45% | [6] -22.5%

CC(=O)[C@H]1CC[C@H]2[C@@H]3CC=C4N(CCO)C(=O)CC[C@]4(C)[C@H]3CC[C@]12C
inactive: [1] -18.9% | [2] -1.4% | [3] 14.8% | [4] -28.1% | [5] 25.9% | [6] 13.3%

Cc1ccncc1C#N
inactive: [1] 5% | [2] -2.25% | [3] -0.9% | [4] 6.55% | [5] 0.3% | [6] 3.95%

CC(=O)Nc1c(C)ccc([N+](=O)[O-])c1C
inactive: [1] -3.2% | [2] -2.2% | [3] -9.7% | [4] 5.95% | [5] 2.7% | [6] 13.5%

O=c1cc(CC2(O)CCCCC2)c2ccccc2[nH]1
inactive: [1] -3.95% | [2] 0.3% | [3] -2.5% | [4] -58% | [5] -48.8% | [6] 9.8%

O=C1C2C3(CCl)C1C23CCl (configuration not stated)
inactive: [1] 23.9% | [2] 46.6% | [3] 37.6% | [4] 10.4% | [5] 18.2% | [6] 40.6%

N=C1C(=O)C(=N)c2ccccc2-c2ccccc21
inactive: [1] -31% | [2] -48.8% | [3] -14.7% | [4] -0.05% | [5] -36.6% | [6] -23.9%

C=CCNC(=S)NCc1cccc2ccccc12
inactive: [1] -3.45% | [2] 36.3% | [3] 34.1% | [4] -28.1% | [5] 32.4% | [6] 21.1%

O=C1NC(=O)C2(N1)c1ccccc1-c1ccc(Br)cc12 (configuration not stated)
inactive: [1] -2.85% | [2] -8.9% | [3] -0.2% | [4] -20.4% | [5] 0.15% | [6] -2.7%

c1ccc(CNCCN(Cc2ccccc2)Cc2ccccc2)cc1
inactive: [1] 31.6% | [2] -1.8% | [3] 36.4% | [4] -11.8% | [5] 30.4% | [6] 25.7%

N/C(CC/C(N)=N\O)=N\O
inactive: [1] -1.95% | [2] -15.8% | [3] -11.2% | [4] -4.9% | [5] 1.1% | [6] -1.7%

Nc1ccc(N2CCN(c3ccc(N)cc3)CC2)cc1
inactive: [1] 12.2% | [2] -9.95% | [3] 16% | [4] 10.2% | [5] 12.3% | [6] 15.8%

Cc1ccc(NC(=O)CC2Sc3ccccc3NC2=O)c(C)c1 (configuration not stated)
inactive: [1] -7.6% | [2] -7.35% | [3] 7.5% | [4] -4.4% | [5] -20.3% | [6] -11.8%

O=c1[nH]c(-c2cccnc2)nnc1-c1ccc(Cl)cc1
inactive: [1] 17.1% | [2] 2.4% | [3] 10.4% | [4] 28.4% | [5] 27.9% | [6] 4.2%

CCCCCC(=O)OCCOCCCC
inactive: [1] 2.05% | [2] 4% | [3] -4.6% | [4] -35.4% | [5] 6.85% | [6] 5.85%

CCCCCCCCCCCCCCCCCCNC1=C(C)C(=O)C(NCCCCCCCCCCCCCCCCCC)=C(OCC)C1=O
inactive: [1] 2.7% | [2] -2.95% | [3] -0.85% | [4] -10.8% | [5] -1.2% | [6] -9.5%

CC(C)(O)c1cc(Cl)ccc1Sc1ccccc1
inactive: [1] -20.6% | [2] -15.2% | [3] -8.85% | [4] 13.7% | [5] 4.85% | [6] -8.2%

NCc1ccc(S(=O)(=O)Nc2cc(Br)cc(Br)c2)cc1
inactive: [1] 16.4% | [2] 14.8% | [3] 30.2% | [4] 35.1% | [5] 12% | [6] 30.4%

FC(F)Cc1ccccc1
inactive: [1] 3.55% | [2] -0.75% | [3] 11.1% | [4] -7.15% | [5] -1.5% | [6] -6.6%

CSc1c(S(C)=O)[nH]c2cc(Br)cc(Br)c12 (configuration not stated)
active: [1] 84.2% | [2] 89.3% | [3] 88.7% | [4] 71.6% | [5] 89.4% | [6] 85.2%

CCCCCCCCCCCCCCCC/C(C(=O)OC)=C(/O)C(=O)OCC
inactive: [1] -4.7% | [2] -12.1% | [3] -3.65% | [4] -67% | [5] -1.2% | [6] -5.75%

CCCCCCCCCCCCCCCCC/C(CC)=N/Nc1ccc([N+](=O)[O-])cc1[N+](=O)[O-]
inactive: [1] -16.9% | [2] 3.9% | [3] -24.6% | [4] -38.8% | [5] -3.2% | [6] -9.1%

CC1CCCc2c(CC3CC(=O)NC(=O)C3)nc(N)nc21 (configuration not stated)
inactive: [1] 6.75% | [2] 5.25% | [3] -18.8% | [4] -7.85% | [5] -4.7% | [6] -23.4%

COC(=O)/C=C/C(=O)N1CC(C)N(C(=O)/C=C/C(=O)OC)CC1C (configuration not stated)
inactive: [1] -8.45% | [2] -3.55% | [3] -9.2% | [4] 37.4% | [5] 1.45% | [6] -14.4%

NC(N)=NS(=O)(=O)c1ccc(NC(=O)c2ccc(Cl)c3c(Nc4ccc(S(=O)(=O)N=C(N)N)cc4)c4ccccc4nc23)cc1
inactive: [1] 32.2% | [2] 31.6% | [3] 30.9% | [4] 34.5% | [5] 10.2% | [6] 29.1%

CCCCCCCCCCCC(=O)NC(=S)Nc1ccc(C)c(C)c1
inactive: [1] 8.65% | [2] 58.2% | [3] 54.6% | [4] -13.6% | [5] 57.5% | [6] 36.9%

Cc1nc2cc([N+](=O)[O-])ccc2c(NCCCN(C)C)c1C
inactive: [1] 6.6% | [2] 8.35% | [3] 7.25% | [4] -1.45% | [5] -3.5% | [6] -39.6%
